Cruzain noTriton: blocks cruzain activity in detergent-free assay; P25779; purified cruzain, Z-FR-AMC fluorescence, no detergent; Potency, µM, usual class: inhibitors; 200,000 tested, 2.3% active; AID 1476; further: nearly all actives have a fitted effect of over 40% in size
Target sequence (P25779 123-467 limits assumed): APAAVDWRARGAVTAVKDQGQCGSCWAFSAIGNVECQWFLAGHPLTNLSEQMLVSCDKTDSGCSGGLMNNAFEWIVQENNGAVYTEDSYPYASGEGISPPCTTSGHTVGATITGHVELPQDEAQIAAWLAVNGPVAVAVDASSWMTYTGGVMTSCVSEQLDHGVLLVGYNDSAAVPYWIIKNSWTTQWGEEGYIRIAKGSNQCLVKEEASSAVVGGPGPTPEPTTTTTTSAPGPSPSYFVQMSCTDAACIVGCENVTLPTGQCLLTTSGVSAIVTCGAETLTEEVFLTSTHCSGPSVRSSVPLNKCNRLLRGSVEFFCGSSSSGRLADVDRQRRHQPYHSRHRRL
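Purified cruzain at 1.5 nM, pre-incubated 15 min with compound at room temperature in 100 mM sodium acetate pH 5.5, 5 mM DTT, 0.00005% Triton X-100. Reaction started with 2 uM Z-FR-AMC; AMC fluorescence increase over 60 s gives rate.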
Cruzain Triton: blocks cruzain activity in presence of Triton detergent. P25779. purified cruzain, Z-FR-AMC fluorescence, 0.01% Triton. Potency, µM, actives largely listed as inhibitors. 200,000 tested, 0.43% active. AID 1478; further: nearly all actives have a fitted effect of over 40% in size
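Sodium acetate buffer (100 mM, pH 5.5) containing 5 mM DTT and 0.01% Triton X-100 hosted 1.5 nM cruzain and test compound for 15 min at room temperature. Cleavage of 2 uM Z-FR-AMC was then tracked by fluorescence.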
Papain inh: papain (Carica papaya) inhibition counter-screen. shares compounds with Cruzain Triton. purified papain, Z-FR-AMC fluorescence cleavage. Potency, µM, hits mostly inhibitors. 410 tested, 41% active. AID 2161; further: nearly all actives have a fitted effect of over 35% in size
Of the large screens only hits and unclear results are named; the others gave an inactive call (follow-up assays come after a bar, where shown); ! = repeats disagree. Only some compounds are listed: those with a hit (about 2.4% of all), similar ones and a draw of the others. The call rests on the fitted dose curve; in most records, active means well fitted curve in the direction sought with a large enough effect; inconclusive means small, poorly fitted or top-dose-only effect, or another doubt; inactive means no such curve, though single readings can be large; an effect the other way counts as inactive or inconclusive.

Cc1cccc(-c2nc3c(cnn3-c3ccccc3)c(=O)n2-c2ccc(Cl)cc2)c1	Cruzain noTriton inconclusive
O=C(N/N=C/c1c(O)n(CCC2=CCCCC2)c(=S)[nH]c1=O)c1ccccc1	none
CCc1ccc2[nH]c(=O)c(CN(Cc3ccccc3)Cc3nnnn3C(C)(C)C)cc2c1	none (no result: Cruzain noTriton, Cruzain Triton) | Papain inh inactive
Cc1oc(=O)c(NC(=O)c2ccccc2)cc1C(=O)c1ccccc1	Cruzain noTriton 0.79µM, Cruzain Triton 3.2µM | Papain inh inactive
CN(C)CCNC(=O)c1ccc(-n2c(-c3ccccc3)cc3c2CCCC3)cc1	Cruzain noTriton inconclusive
Cc1cc2c(=O)c(C(=O)c3ccncc3)cn(CC(=O)Nc3cccc(C)c3C)c2cc1C	none
Cc1ccc(NC(=O)c2ccc(=O)n(CC(=O)Nc3cccc(C)c3)n2)cc1	none
N#Cc1nc(Nc2ccc3ccccc3c2)nc(NC2CCCC2)n1	none (no result: Cruzain noTriton, Cruzain Triton) | Papain inh 2µM
Cc1ccc(C(=O)NN2C(=O)/C(=C/c3cccn3C)SC2=S)cc1	Cruzain noTriton inconclusive
O=C(NCc1ccc2c(c1)CCN2C(=O)c1ccc(F)cc1)c1ccc(Br)o1	none
Cc1ccc(C(=O)NCCn2c(N)c(C#N)c3nc4ccccc4nc32)cc1	Cruzain noTriton inconclusive | Papain inh 28µM
COc1ccc(S(=O)(=O)NCc2nc(-c3ccccc3)no2)cc1	none
CCc1ccc(CNC(=O)CN2C(=O)CCn3nc(-c4cn(C)c5ccccc45)cc32)cc1	Cruzain noTriton inconclusive
Cc1cc(OCCCn2c(CCNC(=O)C3CCCCC3)nc3ccccc32)ccc1Cl	Cruzain Triton 1.4µM | Papain inh 13µM
CCc1ccc(NC(=O)c2cc(=O)c3ccc(C)c(C)c3o2)cc1	none
Cc1ccc(NC(=O)Cn2nnc(C(=O)NCc3cccs3)c2N)cc1	Cruzain noTriton inconclusive
Cc1cccc(N2CCN(c3nc4ccccc4c4nc(-c5ccccc5)nn34)CC2)c1C	none
CC/C=C1/N=C2C(=O)N(C)C(=O)N=C2N(C)N1	none (no result: Cruzain noTriton, Cruzain Triton) | Papain inh inactive
CC1Cc2ccccc2N1C(=O)CSc1nnc2c(n1)[nH]c1ccccc12 (configuration not stated)	none
CC(C)(C)OC(=O)N[C@@H](Cc1ccccc1)c1nnc(SCC(=O)O)o1	Cruzain Triton 25.1µM | Papain inh inactive
CC(C)CCNC(=O)Cn1c(SCc2cccc(F)c2)nc2ccncc21	none (no result: Cruzain noTriton, Cruzain Triton) | Papain inh inactive
COc1ccc(Nc2nc(C#N)nc(NC3CCCC3)n2)cc1	none (no result: Cruzain noTriton, Cruzain Triton) | Papain inh 0.56µM
Cc1nc2cc(-c3ccccc3)nn2c(C)c1CCC(=O)N1CCN(c2ccccc2)CC1	Cruzain noTriton inconclusive | Papain inh inactive
COc1ccc(CNC(=O)CSc2nc3ccsc3c(=O)n2Cc2ccccc2Cl)cc1	none
COc1cccc(-c2nn3c(-c4cc(C)[nH]n4)nnc3s2)c1	none | Papain inh inactive
COc1ccccc1-c1nn2c(-c3cc(C)[nH]n3)nnc2s1	none (no result: Cruzain noTriton, Cruzain Triton) | Papain inh inactive
Cc1cc(C)cc(C(=O)Nc2ccc(-c3nc4ncccc4o3)cc2)c1	none
Cc1cccc(OCCn2c(CCNC(=O)C3CCCCC3)nc3ccccc32)c1	none (no result: Cruzain noTriton, Cruzain Triton) | Papain inh inactive
Cc1ccc(C)c(CSc2cn(CC(=O)N3CCCC3)c3ccccc23)c1	Cruzain noTriton inconclusive
COc1ccc(-n2ncc3c2ncn2nc(Cc4ccccc4)nc32)cc1	none
CCN(CC)CCOC(=O)c1ccc(NC(=O)c2cc3c(=O)n(CC)c4ccccc4c3s2)cc1	none
Cc1nnc(SCc2nc(-c3ccc(Cl)cc3)no2)n1-c1ccc(F)cc1	Cruzain noTriton inconclusive
CCOc1ccc(OCC)c(NC(=O)CCc2c(C)nc3c(c2C)c(=O)n(C)c(=O)n3C)c1	none
COc1ccc(-c2cc3ccc(O)c(CN4CCOCC4)c3oc2=O)cc1	Cruzain noTriton inconclusive
COc1cc(/C=N/NC(=O)c2cc(-c3cccn3C)n[nH]2)cc(OC)c1OC	none
O=C(CN1C(=O)NC2(CCc3ccccc3C2)C1=O)Nc1ccc(Cl)cc1F (configuration not stated)	none
COC(=O)c1sccc1S(=O)(=O)N(CC(=O)NCc1ccc(F)cc1)c1ccc(Cl)cc1	none
Cc1ccccc1Cc1c(C)nc2nc(SCC(=O)NC(C)c3ccccc3)nn2c1C (configuration not stated)	none
CCC(C)NC(=O)c1ccc2nc(Cc3ccccc3)oc2c1 (configuration not stated)	none
Cc1ccc(OCCCn2c(CCCNC(=O)C3CCCCC3)nc3ccccc32)cc1	none (no result: Cruzain noTriton, Cruzain Triton) | Papain inh inactive
C=C(C)C(=O)OC1(C(F)(F)F)Oc2cc(C)ccc2NC1=O (configuration not stated)	Cruzain noTriton 7.9µM, Cruzain Triton 6.3µM | Papain inh 28µM
COc1cc(OC)c(NC(=O)Nc2cccc(OCc3cc(=O)n4ccccc4n3)c2)cc1Cl	none
C(=C\c1ccccc1)/C=N/Nc1nc2ccccc2s1	Cruzain noTriton inconclusive
COc1cccc(-c2cc(C(=O)Nc3cc(C)on3)no2)c1	none
CC(=O)Nc1ccc(S(=O)(=O)Nc2nc3ccccc3nc2N2CCCC2)cc1	none
O=C(NC(=S)Nc1nc(-c2cccc3ccccc23)cs1)c1cc2ccccc2o1	Cruzain noTriton 2.51µM | Papain inh inactive
O=C(CNC(=O)C1CCCCC1)OCC(=O)c1cccc(Cl)c1	none (no result: Cruzain noTriton, Cruzain Triton) | Papain inh 14µM
O=C(Cn1c(=O)oc2cc(S(=O)(=O)N3CCCCCC3)ccc21)NC1CCCCCCC1	Cruzain noTriton 20µM | Papain inh inactive
O=C(NC(NC(=S)Nc1ccccc1)C(Cl)(Cl)Cl)c1cccc(Cl)c1 (configuration not stated)	Cruzain Triton inconclusive
CC(C)C[C@@H](CC(=O)N[C@H](CC(=O)N[C@@H]1CCCC[C@H]1C(=O)N[C@H](CC(=O)N[C@@H](CCC(=O)O)CC(=O)O)Cc1ccccc1)C(C)C)NC(=O)[C@@H]1CCCC[C@H]1N	Cruzain noTriton inconclusive
CSc1nc2ccccc2cc1/C=C(\C#N)c1ccccc1	none
NS(=O)(=O)c1ccc(N/C=C\C(=O)c2ccc3ccccc3c2)cc1	Cruzain noTriton 6.31µM, Cruzain Triton 8.91µM | Papain inh inactive
CC1(C)Cc2c(C#N)c(N3CCN(C(=O)c4ccco4)CC3)nc(-c3ccco3)c2CS1	Cruzain noTriton 16µM, Cruzain Triton 28µM | Papain inh 3.5µM
COc1cccc(/C=N/NC(=O)CC2C(=O)NN=C2C)c1OC (configuration not stated)	none
Cc1ccccc1-n1c(SCC(=O)N/N=C/c2c(C)nn(-c3ccccc3)c2C)nc2ccccc2c1=O	Cruzain noTriton inconclusive
